# Measurements published in the supplement of paper PMC12494721.
# Where a name gives a salt, the structure may show the parent alone.
# Experiments:
# Conditions in all cases: incubation time: 27 h, anaerobic, 37 °C;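 for the amine columns active = adjusted P below 0.05 in both replicates with a change the same way and a mean fold change under 0.8 or over 1.25; inactive = the rest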
# [1] = system: Clostridium sporogenes DSM 1664; assay: growth (OD595) fold change vs plate DMSO controls (fold change (ratio)); higher = more growth
# Method in brief: (§1)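 Each value is the mean of 2 biological replicates, and fold changes above 1.5 were set to NA. The underlying readings were taken at 595 nm from shaken anaerobic mGAM cultures in 96-well plates after 27 h at 37 °C. They were blank-subtracted, corrected for compound background using 20 µM compound solutions in water, and converted to OD with a calibration factor of 5. Growth is the fold change relative to the median of the plate DMSO controls.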
# [2] = system: Escherichia coli IAI1; assay: as above
# Method in brief: as §1
# [3] = system: Klebsiella aerogenes DSM 30053; assay: as above
# Method in brief: as §1
# [4] = system: Ruminococcus gnavus DSM 108212; assay: as above
# Method in brief: as §1
# [5] = system: Klebsiella aerogenes DSM 30053; assay: fold change of Histamine concentration vs plate DMSO controls (fold change (ratio)); higher = more amine produced, active = hit call of the paper (significant change in both replicates, either direction)
# Method in brief: (§2)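 Using LC–triple-quadrupole MS with dynamic MRM, amines were quantified against external calibration curves and corrected for drift within each batch. Samples were whole anaerobic mGAM cultures of four gut strains, grown 27 h at 37 °C from OD 0.1 before 1:1 dilution, extracted with cold acetonitrile/methanol containing 0.1% formic acid and centrifuged. Compounds were present at 20 µM final (sweeteners at 50 µM final). The numbers are fold changes versus plate DMSO controls, each the mean of 2 biological replicates.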
# [6] = system: Clostridium sporogenes DSM 1664; assay: fold change of Tryptamine concentration vs plate DMSO controls (fold change (ratio)); higher = more amine produced, active = hit call of the paper (significant change in both replicates, either direction)
# Method in brief: as §2
# [7] = system: Ruminococcus gnavus DSM 108212; assay: as above
# Method in brief: as §2
# [8] = system: Escherichia coli IAI1; assay: fold change of Putrescine concentration vs plate DMSO controls (fold change (ratio)); higher = more amine produced, active = hit call of the paper (significant change in both replicates, either direction)
# Method in brief: as §2
# [9] = system: Klebsiella aerogenes DSM 30053; assay: as above
# Method in brief: as §2
# [10] = system: Escherichia coli IAI1; assay: fold change of Cadaverine concentration vs plate DMSO controls (fold change (ratio)); higher = more amine produced, active = hit call of the paper (significant change in both replicates, either direction)
# Method in brief: as §2
# [11] = system: Klebsiella aerogenes DSM 30053; assay: as above
# Method in brief: as §2
# [12] = system: Ruminococcus gnavus DSM 108212; assay: fold change of 2-Phenylethylamine concentration vs plate DMSO controls (fold change (ratio)); higher = more amine produced, active = hit call of the paper (significant change in both replicates, either direction)
# Method in brief: as §2
SMILES,growth [1],growth [2],growth [3],growth [4],fold change of Histamine concentration [5],fold change of Tryptamine concentration [6],fold change of Tryptamine concentration [7],fold change of Putrescine concentration [8],fold change of Putrescine concentration [9],fold change of Cadaverine concentration [10],fold change of Cadaverine concentration [11],fold change of 2-Phenylethylamine concentration [12]
COc1cc(NS(=O)(=O)c2ccc(N)cc2)ncn1 [Sulfamonomethoxine] (20 µM),1.06,0.996,0.978,1.09,1.11 (inactive),0.982 (inactive),0.944 (inactive),0.911 (inactive),1.02 (inactive),1.03 (inactive),0.991 (inactive),0.915 (inactive)
COc1cc([S+](C)[O-])ccc1-c1nc2cccnc2[nH]1 (stereo unspecified) [Sulmazole] (20 µM),0.885,0.999,0.98,1.1,0.922 (inactive),0.944 (inactive),1.19 (inactive),0.951 (inactive),0.952 (inactive),1.02 (inactive),1.05 (inactive),1.38 (inactive)
Clc1ccc(COC(Cn2ccnc2)c2ccc(Cl)cc2Cl)cc1 (stereo unspecified) [Econazole nitrate] (20 µM),1.35,1.01,1.08,0.481,0.83 (inactive),0.815 (inactive),0.357 (active),1.01 (inactive),0.963 (inactive),1.02 (inactive),1.01 (inactive),0.404 (active)
CCCC1C(=O)N2C(N(C)C)=Nc3ccc(C)cc3N2C1=O (stereo unspecified) [Azapropazone] (20 µM),1.1,1,0.964,1.01,1.08 (inactive),1.09 (inactive),0.961 (inactive),0.996 (inactive),1 (inactive),0.997 (inactive),0.978 (inactive),0.91 (inactive)
CN(C)C(=N)NC(=N)N [Metformin hydrochloride] (20 µM),0.988,1.02,0.989,1.26,0.96 (inactive),1 (inactive),1.06 (inactive),1.03 (inactive),0.96 (inactive),0.962 (inactive),1.02 (inactive),1.08 (inactive)
N=C(N)NC(=N)NCCc1ccccc1 [Phenformin hydrochloride] (20 µM),0.958,1.01,1.07,0.756,1 (inactive),1.03 (inactive),1.03 (inactive),0.964 (inactive),1 (inactive),1.07 (inactive),1.01 (inactive),1.05 (inactive)
CN(C)CCN(Cc1cccs1)c1ccccn1 [Methapyrilene hydrochloride] (20 µM),1.04,1,1,1.2,0.994 (inactive),1.02 (inactive),1.05 (inactive),0.892 (inactive),0.993 (inactive),1.18 (inactive),0.985 (inactive),1.08 (inactive)
N=c1ccn2c(n1)O[C@H]1[C@H](O)[C@@H](CO)O[C@H]12 [Ancitabine hydrochloride] (20 µM),1.2,1.01,0.999,0.855,1.06 (inactive),0.98 (inactive),0.744 (active),1.02 (inactive),0.991 (inactive),1 (inactive),0.992 (inactive),0.794 (inactive)
CCCCC(CC)CN1CN(CC(CC)CCCC)CC(C)(N)C1 (stereo unspecified) [Hexetidine] (20 µM),1.05,1.07,1.11,1.45,0.978 (inactive),1.23 (inactive),0.898 (inactive),1.05 (inactive),0.987 (inactive),1.04 (inactive),1.01 (inactive),1.05 (inactive)
Cn1cnc2c1c(=O)[nH]c(=O)n2C [Theobromine] (20 µM),1.19,1,1.04,1.11,0.986 (inactive),1.11 (inactive),1.05 (inactive),0.998 (inactive),0.991 (inactive),0.982 (inactive),1 (inactive),1.04 (inactive)
COC(=O)[C@H](Cc1ccccc1)NC(=O)[C@H](CC(=O)O)NCCCc1ccc(OC)c(O)c1 [Advantame] (50 µM),0.941,0.94,0.999,0.968,1 (inactive),0.973 (inactive),0.899 (inactive),0.932 (inactive),1.02 (inactive),1.04 (inactive),0.996 (inactive),0.9 (inactive)
N=C(N)N/N=C/c1c(Cl)cccc1Cl [Guanabenz acetate] (20 µM),0.918,0.923,0.914,1.48,1.02 (inactive),1.03 (inactive),1.02 (inactive),0.979 (inactive),0.99 (inactive),1.01 (inactive),0.973 (inactive),1.02 (inactive)
C/C(=C1\CCOC(=O)S1)N(C=O)Cc1cnc(C)nc1N [Cycotiamine] (20 µM),0.964,0.988,0.991,1.01,1.01 (inactive),1.02 (inactive),1.03 (inactive),0.971 (inactive),1.01 (inactive),1.01 (inactive),0.999 (inactive),1.06 (inactive)
